In PubChem BioAssay (NCI):
Compounds without any hit were thinned out: in the full panel of roughly 83,000, 20% have a hit.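 Compound tested at a single concentration for 48 hours in 96-well plates; a percent growth value below 10 was scored as active.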 The source made the active and inactive calls.

How the values were obtained:
Experiment in all cases: NCI-60 one-dose screen, 48 h (100 = growth as untreated, 0 = no growth, -100 = all killed)
Conditions in all cases: 10 µM unless noted
HCT-15 colon = system: HCT-15 colon
HT29 colon = system: HT29 colon
SNB-75 CNS = system: SNB-75 CNS
SNB-19 CNS = system: SNB-19 CNS
U251 CNS = system: U251 CNS
PC-3 prostate = system: PC-3 prostate
SK-MEL-5 melanoma = system: SK-MEL-5 melanoma
UACC-62 melanoma = system: UACC-62 melanoma
LOX IMVI melanoma = system: LOX IMVI melanoma
SK-MEL-28 melanoma = system: SK-MEL-28 melanoma
SK-MEL-2 melanoma = system: SK-MEL-2 melanoma
EKVX NSCLC = system: EKVX NSCLC
SN12C renal = system: SN12C renal
UO-31 renal = system: UO-31 renal
TK-10 renal = system: TK-10 renal
ACHN renal = system: ACHN renal
CAKI-1 renal = system: CAKI-1 renal
A498 renal = system: A498 renal
CCRF-CEM leukemia = system: CCRF-CEM leukemia
MOLT-4 leukemia = system: MOLT-4 leukemia

Measured: growth

CCOC(=O)c1nnn(Cc2cc(=O)oc3ccc(O)cc23)c1C
inactive: HCT-15 colon 103% | HT29 colon 103% | SNB-75 CNS 93.4% | SNB-19 CNS 96% | U251 CNS 105% | PC-3 prostate 95.2% | SK-MEL-5 melanoma 104% | UACC-62 melanoma 95.9% | LOX IMVI melanoma 99.9% | SK-MEL-28 melanoma 107% | SK-MEL-2 melanoma 111% | EKVX NSCLC 105% | SN12C renal 96.2% | UO-31 renal 91.8% | TK-10 renal 101% | ACHN renal 105% | CAKI-1 renal 96.7% | A498 renal 101% | CCRF-CEM leukemia 82.9% | MOLT-4 leukemia 100%

CCCc1cc(=O)oc2c(C(=O)CC(C)C)c(O)c(CC=C(C)C)c(O)c12
inactive: HCT-15 colon 16.9% | HT29 colon 57.3% | SNB-75 CNS 52.6% | SNB-19 CNS 21.5% | U251 CNS 22.5% | LOX IMVI melanoma 33.8% | SK-MEL-28 melanoma 26.3% | SK-MEL-2 melanoma 14.1% | EKVX NSCLC 13.7% | SN12C renal 11.6% | UO-31 renal 20% | TK-10 renal 27.4% | ACHN renal 27.5% | CAKI-1 renal 11.1% | CCRF-CEM leukemia 12.9% | MOLT-4 leukemia 19.1%
active: PC-3 prostate 6.87% | SK-MEL-5 melanoma -45.8% | UACC-62 melanoma -1.35% | A498 renal -16.3%

CN(C)c1ccc(/C=C2\C=C(c3nc4ccccc4s3)OC2=O)cc1
inactive: HCT-15 colon 102% | HT29 colon 98.2% | SNB-75 CNS 87.2% | SNB-19 CNS 95.3% | U251 CNS 98.4% | PC-3 prostate 78.5% | SK-MEL-5 melanoma 96.4% | UACC-62 melanoma 75.4% | LOX IMVI melanoma 91% | SK-MEL-28 melanoma 106% | SK-MEL-2 melanoma 107% | EKVX NSCLC 94% | SN12C renal 97.1% | UO-31 renal 73.4% | TK-10 renal 118% | ACHN renal 92.2% | CAKI-1 renal 76% | A498 renal 112% | MOLT-4 leukemia 94.8%

CCCC(O)Cn1ncc(C(=O)OCC)c1NC(=O)NCc1cccc(C(F)(F)F)c1 (stereo not given)
inactive: HCT-15 colon 104% | HT29 colon 85.9% | SNB-75 CNS 101% | SNB-19 CNS 104% | U251 CNS 105% | PC-3 prostate 64.7% | SK-MEL-5 melanoma 93.6% | UACC-62 melanoma 80.1% | LOX IMVI melanoma 87.5% | SK-MEL-28 melanoma 105% | SK-MEL-2 melanoma 73.4% | EKVX NSCLC 90.5% | SN12C renal 93.7% | UO-31 renal 65% | TK-10 renal 90.4% | ACHN renal 97.7% | CAKI-1 renal 83.8% | A498 renal 99% | MOLT-4 leukemia 62%

COC(=O)c1sccc1-c1cc(O)c(C(=O)Nc2ccccc2)s1
inactive: HCT-15 colon 97.7% | HT29 colon 90% | SNB-75 CNS 72% | SNB-19 CNS 107% | U251 CNS 101% | PC-3 prostate 90.4% | SK-MEL-5 melanoma 102% | UACC-62 melanoma 91.2% | LOX IMVI melanoma 96.6% | SK-MEL-28 melanoma 110% | SK-MEL-2 melanoma 104% | EKVX NSCLC 71.9% | SN12C renal 105% | UO-31 renal 69.9% | TK-10 renal 121% | ACHN renal 94% | CAKI-1 renal 86.4% | A498 renal 115% | MOLT-4 leukemia 96.9%

Clc1ccc(-c2cc(-c3ccccc3)nc(N3CCN(CCCNc4ccnc5cc(Cl)ccc45)CC3)n2)cc1
active: HCT-15 colon -25.5% | HT29 colon -1.6% | SNB-75 CNS -23.9% | U251 CNS -52.9% | LOX IMVI melanoma -95.5% | SK-MEL-28 melanoma -37.5% | SN12C renal -90.2% | UO-31 renal -52% | ACHN renal 3.37% | CAKI-1 renal -31.5% | MOLT-4 leukemia 2.31%
inactive: SNB-19 CNS 49% | PC-3 prostate 43.1% | SK-MEL-5 melanoma 33.2% | UACC-62 melanoma 51% | SK-MEL-2 melanoma 12.4% | EKVX NSCLC 80.1% | TK-10 renal 40.5% | A498 renal 69.5%

Nc1ccc(Br)cc1C(F)(F)F
inactive: HCT-15 colon 106% | HT29 colon 108% | SNB-75 CNS 109% | SNB-19 CNS 104% | U251 CNS 109% | PC-3 prostate 105% | SK-MEL-5 melanoma 103% | UACC-62 melanoma 108% | LOX IMVI melanoma 99.2% | SK-MEL-28 melanoma 121% | SK-MEL-2 melanoma 104% | EKVX NSCLC 109% | SN12C renal 99.8% | UO-31 renal 88.1% | TK-10 renal 108% | CAKI-1 renal 104% | A498 renal 107% | CCRF-CEM leukemia 101% | MOLT-4 leukemia 108%

Cc1c(C(C)(C)O)cn2ncnc(Oc3ccc(NC(=O)Nc4ccc(Cl)c(C(F)(F)F)c4)c(F)c3)c12
inactive: HCT-15 colon 55.5% | HT29 colon 61.1% | SNB-75 CNS 36.5% | SNB-19 CNS 53.2% | U251 CNS 47% | PC-3 prostate 39.2% | SK-MEL-5 melanoma 61.4% | UACC-62 melanoma 72% | LOX IMVI melanoma 59.7% | SK-MEL-28 melanoma 71.3% | SK-MEL-2 melanoma 94.7% | EKVX NSCLC 56.3% | SN12C renal 57.6% | UO-31 renal 69.9% | TK-10 renal 85.1% | CAKI-1 renal 47.9% | A498 renal 29.5% | CCRF-CEM leukemia 29.2% | MOLT-4 leukemia 32.2%

COc1ccc(C(O)c2cc3c(N)c(C(=O)Nc4cccc5ccccc45)sc3nc2C)cc1 (stereo not given)
inactive: SNB-75 CNS 32.5% | SNB-19 CNS 25% | U251 CNS 20.1% | PC-3 prostate 14.1% | UACC-62 melanoma 18.6% | LOX IMVI melanoma 19.1% | SK-MEL-28 melanoma 57.6% | SK-MEL-2 melanoma 35.8% | EKVX NSCLC 41.8% | SN12C renal 14.4% | UO-31 renal 25.8% | TK-10 renal 63.8% | ACHN renal 22% | CAKI-1 renal 15.5% | MOLT-4 leukemia 10.9%
active: HCT-15 colon 6.45% | HT29 colon 6.41% | SK-MEL-5 melanoma -47.4% | A498 renal -13.1%

N#Cc1c(-c2ccccc2)cc(-c2ccccc2)n(CCCCC(=O)NO)c1=O
inactive: HCT-15 colon 13.8% | HT29 colon 19.1% | SNB-19 CNS 43.3% | U251 CNS 29.1% | PC-3 prostate 32.9% | SK-MEL-28 melanoma 17.6% | SK-MEL-2 melanoma 40.6% | EKVX NSCLC 30.6% | SN12C renal 23.2% | TK-10 renal 28.4% | A498 renal 13.2% | CCRF-CEM leukemia 11.9% | MOLT-4 leukemia 11.4%
active: SNB-75 CNS -8.42% | SK-MEL-5 melanoma -53% | UACC-62 melanoma 2.89% | LOX IMVI melanoma -54.9% | UO-31 renal -51.6% | CAKI-1 renal 1%

CC(C)(C)c1ccc(S(=O)(=O)Oc2ccc(-c3sc4cc(OS(=O)(=O)c5ccc(C(C)(C)C)cc5)ccc4c3C(=O)c3ccc(OCCN4CCCCC4)cc3)cc2)cc1
inactive: HCT-15 colon 97.8% | HT29 colon 90.8% | SNB-75 CNS 56.6% | SNB-19 CNS 97.6% | U251 CNS 103% | PC-3 prostate 88.8% | SK-MEL-5 melanoma 99.6% | UACC-62 melanoma 95% | LOX IMVI melanoma 99.9% | SK-MEL-28 melanoma 97.8% | SK-MEL-2 melanoma 89.9% | EKVX NSCLC 83.8% | SN12C renal 98.9% | UO-31 renal 74.6% | TK-10 renal 90.4% | ACHN renal 98.1% | CAKI-1 renal 95.7% | A498 renal 105% | MOLT-4 leukemia 95.7%

N#Cc1c(-c2cccc(Cl)c2)cc(-c2cccnc2)[nH]c1=O
inactive: HCT-15 colon 44.8% | HT29 colon 115% | SNB-75 CNS 61.1% | SNB-19 CNS 67.9% | U251 CNS 71.8% | PC-3 prostate 87.3% | SK-MEL-5 melanoma 67.1% | UACC-62 melanoma 36.6% | LOX IMVI melanoma 81.2% | SK-MEL-28 melanoma 64.4% | SK-MEL-2 melanoma 79.7% | EKVX NSCLC 100% | SN12C renal 82.6% | UO-31 renal 64.3% | TK-10 renal 127% | ACHN renal 89% | CAKI-1 renal 72.8% | A498 renal 101% | MOLT-4 leukemia 72.1%

Cc1c2ccccc2nc2cc3c(cc12)[C@H]1CC[C@]2(C)C(=O)CC[C@H]2[C@@H]1CC3
inactive: HCT-15 colon 90.3% | HT29 colon 99.9% | SNB-75 CNS 66.4% | SNB-19 CNS 84.9% | U251 CNS 92% | PC-3 prostate 80.6% | SK-MEL-5 melanoma 88.8% | UACC-62 melanoma 88.1% | LOX IMVI melanoma 97.8% | SK-MEL-28 melanoma 111% | SK-MEL-2 melanoma 103% | EKVX NSCLC 91.5% | SN12C renal 95.4% | UO-31 renal 74% | TK-10 renal 111% | CAKI-1 renal 73.7% | A498 renal 104% | CCRF-CEM leukemia 97.4%

O=S(=O)(Nc1ccc2ccccc2c1)c1ccc(-c2cnc(C3CC3)o2)cc1
active: SNB-75 CNS -1.76% | A498 renal 3.93%
inactive: HCT-15 colon 31.5% | HT29 colon 14.8% | SNB-19 CNS 35.8% | U251 CNS 23.6% | PC-3 prostate 23.4% | SK-MEL-5 melanoma 28.2% | UACC-62 melanoma 32.1% | LOX IMVI melanoma 56.9% | SK-MEL-28 melanoma 64.9% | SK-MEL-2 melanoma 40.2% | EKVX NSCLC 41.9% | SN12C renal 44.9% | UO-31 renal 42.5% | TK-10 renal 61.9% | CAKI-1 renal 28.9% | CCRF-CEM leukemia 10.7% | MOLT-4 leukemia 20.2%

CCOC(=O)c1cnn(CC(C)O)c1NC(=O)NCc1ccccc1C(F)(F)F (stereo not given)
inactive: HCT-15 colon 101% | HT29 colon 82.1% | SNB-75 CNS 93.6% | SNB-19 CNS 103% | U251 CNS 101% | PC-3 prostate 107% | SK-MEL-5 melanoma 102% | UACC-62 melanoma 91.8% | LOX IMVI melanoma 100% | SK-MEL-28 melanoma 103% | SK-MEL-2 melanoma 76.6% | EKVX NSCLC 98.1% | SN12C renal 99% | UO-31 renal 87.1% | TK-10 renal 80.9% | CAKI-1 renal 86.4% | A498 renal 108% | CCRF-CEM leukemia 114% | MOLT-4 leukemia 76%

N=C(N)c1ccc(-c2ccc(-c3cc(Cl)cc(Cl)c3)s2)s1
active: HCT-15 colon -84.8% | HT29 colon -80.1% | SNB-75 CNS 3.24% | SNB-19 CNS -61.9% | U251 CNS -86.5% | UACC-62 melanoma -74% | LOX IMVI melanoma -82.4% | EKVX NSCLC -12.2% | SN12C renal -65.4% | UO-31 renal -40.2% | TK-10 renal -26.5% | CAKI-1 renal 2.68% | CCRF-CEM leukemia -12.4% | MOLT-4 leukemia -41.9%
inactive: PC-3 prostate 35.6% | SK-MEL-5 melanoma 86.6% | SK-MEL-28 melanoma 33.7% | SK-MEL-2 melanoma 83.4% | A498 renal 73.6%
